The full ranking holds about 33,000 sequences; the median of “E-score (-0.5 to 0.5)” is about -0.056, and the highest 2% start at about 0.38. This excerpt belongs to a sample that is enriched for the highest values.
These sequences were tested against Stb4 (UniProt P50104) (assay: PBM E-score (8-mer binding enrichment) (E-score (-0.5 to 0.5)); higher = stronger / more preferred TF binding). Conditions: protein concentration: 200 nM; construct: GST-DNA-binding domain.
Method in brief: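 For each ungapped eight-base word taken together with its reverse complement, the Universal PBM Analysis Suite assigned an E-score. Binding data came from GST-tagged yeast transcription factors, applied at about 100-200 nM, on universal all-10-mer Agilent arrays made double-stranded by primer extension. Fluorescent anti-GST marked bound protein, and scans were normalised with masliner.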

UniProt P50104, sequence (P50104 whole entry, the tested form may be a part): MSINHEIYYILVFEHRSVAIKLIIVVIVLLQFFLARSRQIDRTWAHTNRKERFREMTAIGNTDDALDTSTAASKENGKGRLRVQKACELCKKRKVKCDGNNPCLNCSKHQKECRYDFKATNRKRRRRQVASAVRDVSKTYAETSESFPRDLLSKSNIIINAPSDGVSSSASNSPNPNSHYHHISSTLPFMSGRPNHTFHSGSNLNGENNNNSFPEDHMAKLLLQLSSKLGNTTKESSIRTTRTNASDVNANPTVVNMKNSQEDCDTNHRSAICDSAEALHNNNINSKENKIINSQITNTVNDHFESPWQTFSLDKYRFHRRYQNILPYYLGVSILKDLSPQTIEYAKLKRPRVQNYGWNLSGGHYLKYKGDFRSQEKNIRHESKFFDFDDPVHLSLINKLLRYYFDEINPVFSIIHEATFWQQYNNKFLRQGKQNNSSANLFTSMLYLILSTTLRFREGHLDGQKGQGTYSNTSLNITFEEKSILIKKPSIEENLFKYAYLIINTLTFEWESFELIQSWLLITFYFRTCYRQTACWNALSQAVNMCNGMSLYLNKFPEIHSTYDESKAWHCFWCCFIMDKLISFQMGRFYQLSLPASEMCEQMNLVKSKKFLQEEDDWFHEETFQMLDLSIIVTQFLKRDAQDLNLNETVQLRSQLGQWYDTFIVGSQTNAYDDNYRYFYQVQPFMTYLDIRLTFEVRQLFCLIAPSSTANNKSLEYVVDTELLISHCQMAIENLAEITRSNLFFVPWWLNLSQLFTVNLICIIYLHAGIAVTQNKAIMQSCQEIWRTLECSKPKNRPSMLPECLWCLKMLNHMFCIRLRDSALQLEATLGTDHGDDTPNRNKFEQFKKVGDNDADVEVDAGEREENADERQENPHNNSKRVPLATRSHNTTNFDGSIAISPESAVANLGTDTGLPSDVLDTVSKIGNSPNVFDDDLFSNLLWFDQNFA

Sequence | PBM E-score
AGCATCCA | -0.115
CCCCGAGA | 0.326
ACTTCCGA | 0.479
CCCTTTTA | -0.172
AATCCTTA | -0.0563
CGGGTAAA | 0.424
AATCTCGA | -0.0861
ACGCTCAT | -0.276
CGCATCCA | -0.126
AATGCCGA | 0.415
ACGCTCGG | 0.42
GTACCCTA | -0.206
TATGCCGA | 0.411
TATCCCGA | 0.398
ACTAAGCG | -0.0604
ACGGATAA | 0.416
GGTCCGAC | 0.292
ACTATCCG | 0.45
GTCTCGAA | -0.255
CACTCGGA | 0.422
AGCGAAAT | 0.0212
CCTCCCGC | 0.133
CCAAAGTA | 0.0417
CCCAGACG | -0.17
ACCCAGCG | -0.0996

Sequence | PBM E-score
ACATCAAA | -0.0159
ACCCCCGA | 0.317
TCTTCGCA | -0.0992
AAGTTCGA | 0.0503
CCCGGATC | 0.385
TGAGAACA | -0.212
AAAGCCCT | -0.106
ATTGATCG | 0.0261
ACACGAGA | -0.19
CACATCCG | 0.425
ATTTCCTG | -0.0528
CCTTCGGC | 0.335
AGTTCCCC | 0.138
GTCGGAGA | 0.294
CGGGTATC | 0.404
CTCGGAAC | 0.485
AGTCGGAA | 0.451
CCGGTCCC | 0.282
CTTGCCGC | 0.18
AGGAAGTA | 0.112
CATGCCAA | -0.257
CCGAGGCG | 0.398
ATCGGCAG | 0.321
TGACGGAA | 0.312
ATTATGGA | -0.154

Sequence | PBM E-score
CTAGCCAA | -0.0164
AGATTCCG | 0.389
AGCTTCGC | -0.276
CACGGAAG | 0.36
ACTTTGGC | 0.123
GGACTTCA | -0.0404
GAATGGTC | 0.0599
CGGTCCAG | -0.0508
GTACGGAA | 0.323
GCCGAAAA | 0.438
TAGTAACA | -0.0586
CGGAAGTC | 0.414
CCTCGAAC | -0.249
CTCGGACA | 0.366
TCTTGCAA | 0.0931
AATGGGGC | -0.232
CCACTGGG | -0.231
CTTGCCGA | 0.396
ATTTCCCA | -0.0128
CAGAGGCG | -0.0504
CGGAACAC | 0.367
ATTAGCAC | 0.00903
TCGAGGAA | -0.13
CGGCGATA | 0.277
GTTTCGAA | -0.145

Sequence | PBM E-score
CCGAGCTC | 0.435
CTAGCCGA | 0.455
CTGGTGGC | -0.167
GACCGCGA | 0.0256
ATGGATAA | 0.024
CGATCCTA | -0.0737
AGTGCCGC | 0.123
TAACCGCA | 0.154
CCGAGCCC | 0.444
GACTCGGA | 0.451
CCGAGCTA | 0.424
ACTTCCCA | -0.158
CGCGGCTC | 0.191
GTAAGACA | -0.166
GCTTGCGA | -0.104
AGTCAGCC | -0.161
ATCATCCC | 0.052
GCGGTAAA | 0.188
CACCCGGG | 0.323
ACACCGGG | 0.213
CAACCATA | -0.251
TATTTCGA | 0.00011
AGGTACGA | -0.0929
AGCTGTGC | -0.148
GTACGGGA | 0.222

Sequence | PBM E-score
CCGCCGCA | 0.0672
AAAGTCGC | 0.0621
ATCTCGGG | 0.449
ATGCCAAG | -0.177
ACTCCGAA | 0.385
CACGGGAC | 0.214
CGAGCCAA | 0.00699
GACCTGTA | -0.0511
TCTCGGAA | 0.479
TTCCGAAA | 0.468
AACTTGGC | -0.109
AAATTCGT | 0.117
CGGAAGCC | 0.41
ATAGCAAT | -0.185
CATTCCGC | 0.175
AACCAAGC | -0.109
ACTTCGCC | -0.0357
CCCTATGC | -0.0929
GCTTCGCA | -0.173
GGGTCTCA | 8e-05
CCCTGCTA | -0.236
AACTCGGC | 0.364
GCATCCGC | 0.295
AGCCCCTA | -0.139
CCTCCGAA | 0.352

Sequence | PBM E-score
GCACCCGC | 0.285
ATGCGGAG | 0.0793
AGACTGAG | -0.107
CGTGGGGC | -0.121
TAAAACAA | -0.199
CCCATTCA | -0.0249
ACCCGAGC | 0.468
CCCGTACC | 0.245
AAATCGGG | 0.317
AAATCCCG | 0.339
TATCCGGA | 0.46
CGTCGGTA | 0.294
CATATGAC | -0.132
CCTTGATA | -0.351
GATCGGCC | 0.218
CCGAAGTA | 0.418
TGAGAGCA | -0.178
ACCCGGGT | 0.41
TACTCGAA | -0.25
GGATTCCA | 0.13
ATCCGATG | 0.437
ATCGGCTC | 0.279
AGTTCGCA | -0.158
AGCCGATA | 0.344
CGGACCCG | 0.346

Sequence | PBM E-score
CCGAACAC | 0.372
CAGATAGC | -0.0171
AATATCCA | 0.0783
ATCGGTAC | 0.329
CAATCCGC | 0.191
GGCTATAA | 0.104
CATTTTGA | -0.162
GACCGAGA | 0.339
CGGGTAGA | 0.389
CTATCGTA | -0.199
GCGAGCGC | -0.103
ACCCGACC | 0.382
CTTTCGAC | -0.172
CACGAAAG | -0.148
ATTTTCGC | -0.0335
GGTCGGAA | 0.439
GGTTCCAA | 0.196
TCCCGGCA | 0.298
AACGGAAT | 0.315
ATATCGGA | 0.383
ATTTGAGG | -0.0518
ACCAATGC | -0.00399
AAGCAGCT | -0.0723
ACACCCGC | 0.164
CCTCTTTA | -0.157

Source: the supplement of paper PMC3334620
